Bioassay records deposited in PubChem BioAssay by several laboratories.
L major viab: Leishmania major promastigote growth inhibition, primary screen. Leishmania major promastigotes, resazurin fluorescence viability. inhibition, % at 10 µM. 9% of 200,000 active. AID 1063, 2008; in the data active = inhibition above about 50%;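 note: promastigotes grown with compound for 44 hours at 28 °C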
Cl transport mod: KCC2 cotransporter modulators, thallium flux, primary screen, cell-based, HEK293 KCC2, FluoZin-2 fluorescence, MLSMR | Solute carrier family 12 member 5 (Homo sapiens), Q9H2X9 | KCC2 cells, thallium flux FluoZin-2 fluorescence | B-score of Tl+ flux slope (higher = more flux/activation; lower = inhibition) at 10 µM | 2.2% of 190,000 active | AID 1456, 2008;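 active = thallium flux slope and its plate-corrected score both differing from the plate sample mean at a set confidence after two filtering rounds, in either direction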;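 note: slope of fluorescence scaled to starting intensity during 10 to 20 s after thallium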
m-calpain inh: inhibitors of pig calpain II, primary screen, biochemical, fluorogenic peptide substrate, 1536-well; 0.37% of 220,000 active; AID 1236, 2008; purified calpain II, 30 min; inhibition, % at 16 µM;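 active = inhibition above about 50%, limit read from the data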
ROMK primary: ROMK potassium channel modulators, primary screen, cell-based, thallium flux, MLSMR library | Tet-inducible ROMK, thallium flux fluorescence; actives lie on both sides | B-score at 10 µM | ATP-sensitive inward rectifier potassium channel 1 (Homo sapiens), P48048 | 2% of 130,000 active;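 active = signal ratio slope over the read window, or its plate-corrected B-score, at least 3 SD from the plate mean, either direction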;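 note: B-score of the F/F0 ratio slope over 7 to 12 s after thallium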
WT yeast gro inh: growth inhibition of WT strain, primary screen, mitochondrial fusion inhibitor project, WT and mutant strains, chemical genetic. mitochondrial fusion phenotypic screen. inhibition, % at 10 µM. 2.1% of 190,000 active; in the data active = inhibition above about 58%; tested in S. cerevisiae
KCC2 secondary: KCC2 modulators in sodium-free buffer, confirmation, cell-based, HEK293 KCC2, thallium flux, secondary assay. normalised thallium flux (F/F0 slope) at 10 µM. AID 1713, 2009. shares compounds with Cl transport mod. 15% of 3,700 active. FluoZin2 fluorescence; hits give high values;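 active = thallium flux slope above the same plate's solvent-only control mean plus 3 SD; inconclusive = the two replicate wells disagree; inactive = no significant difference from solvent-only control wells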
KCC2 bumet counter: thallium flux persisting under bumetanide in KCC2 cells, confirmation, counter-screen for KCC2 modulator project, cell-based, HEK293 KCC2, FluoZin2, secondary assay 3 | 49% of 3,700 active | shares compounds with Cl transport mod | normalized thallium flux at 10 µM | HEK293-KCC2 + bumetanide/ouabain; hits give high values;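 active = thallium entry rate above the same plate's blocked-transporter control wells by more than 3 SD; inconclusive = the two repeat wells disagree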;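 note: raw slope of fluorescence over initial fluorescence between 10 and 20 s after thallium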
KCC2 secondary2: KCC2 modulators without ouabain present, confirmation, cell-based, HEK293 KCC2, thallium flux, FluoZin2, secondary assay 2. 23% of 3,700 active. thallium flux FluoZin2 fluorescence; actives lie on both sides; F/F0 rise rate, 10–20 s post-thallium. shares compounds with Cl transport mod. AID 1715, 2009. normalized thallium flux at 10 µM;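 active = thallium flux slope more than 3 SD above or below the plate's solvent-only control mean, mostly below; inconclusive = the two repeat wells disagreed; inactive = no significant shift from solvent-only controls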;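 note: raw slope with 0.1% DMSO as baseline and bumetanide as block control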
HEK counter1: thallium flux modulation in parental HEK cells, confirmation, counter-screen for KCC2 modulator project, cell-based, counterscreen 1 | shares compounds with Cl transport mod | HEK293 parental cells, thallium flux FluoZin2, ouabain; baseline-ratio fluorescence slope, 10–20 s after thallium | thallium flux rate (normalised fluorescence) at 10 µM | 46% of 3,700 active | AID 1716, 2009;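 active = thallium flux rate significantly above the same plate's solvent-only control wells, beyond their mean plus 3 SD; inconclusive = the two replicate wells gave conflicting results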
KCC2 retest ouab: KCC2 inhibitors and activators, ouabain retest, confirmation, HEK-KCC2 cells; 48% of 3,700 active; raw Tl+ flux slope (below DMSO = inhibition, above = activation) at 10 µM; HEK293-KCC2, thallium flux FluoZin2 fluorescence; bidirectional: low = inhibitor, high = activator; shares compounds with Cl transport mod;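 active = thallium flux slope beyond 3 SD from same-plate DMSO control mean in most replicates, usually higher, sometimes lower; inconclusive = repeat tests gave conflicting results; inactive = no significant difference from controls in most replicates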;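 note: slope of initial-normalized fluorescence between seconds 10 and 20 after thallium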
HEK counter2: native HEK Tl+ uptake effects, second counter-screen – HEK cells, counterscreen 2, counter-screen for KCC2 modulator project, confirmation; thallium flux slope at 10 µM; 33% of 3,700 active; shares compounds with Cl transport mod; HEK293 parental, thallium flux FluoZin-2 fluorescence slope;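 active = thallium flux slope above the same plate's solvent-control mean plus 3 SD in both duplicate wells; inconclusive = duplicate wells that disagreed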;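 note: run without ouabain in cells lacking the KCC2 cotransporter; slope of fluorescence scaled to its starting value between 10 and 20 s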
* hit, by the source's call; ? = inconclusive; . = not tested or not shown. An excerpt weighted towards active compounds, which were near 12% of everything screened.

SMILES	L major viab	Cl transport mod	m-calpain inh	ROMK primary	WT yeast gro inh	KCC2 secondary	KCC2 bumet counter	KCC2 secondary2	HEK counter1	KCC2 retest ouab	HEK counter2
COCCN(CCOC)C(=O)c1ccc(SCc2ccc(C)cc2)c([N+](=O)[O-])c1	-8	-4.4*	-4	-1.6	5	0.0064	0.0055	0.029	0.0059	0.015*	0.01
CSc1nc(=S)cc(C)[nH]1	.	16*	13	.	.	0.0078	0.018*	0.039*	0.022*	0.028*	0.023*
CCCCn1c(=N)n(CC(=O)c2ccco2)c2ccccc21	11	0.055	10	.	13	.	.	.	.	.	.
CCOC(=O)N1CCN(C(=O)c2cccc(-n3c(=S)[nH]c4cc(Cl)ccc4c3=O)c2)CC1	-4	.	5	-0.11	-10	0.0071	0.012*	?	0.017*	0.025*	0.02*
O=C(CN1C(=O)NC2(CCCc3ccccc32)C1=O)N1CCc2ccccc2C1 (configuration not stated)	16	.	-16	0.65	5	.	.	.	.	.	.
CCCc1cc(=O)[nH]c(SCC(=O)c2ccc3c(c2)NC(=O)CO3)n1	.	11*	-7	.	.	0.016	0.0041	0.029	0.0074	0.017	0.0095
O=C(CSc1nc2ncc(Br)cc2[nH]1)Nc1ccc2c(c1)OCO2	5	.	-6	.	-5	.	.	.	.	.	.
N#Cc1ccccc1NC(=O)CSc1nccn1CCc1ccccc1	11	-4*	31	.	10	0.0068	0.005	0.025*	0.0073	0.014*	0.01
CC(C)NC(=O)C1CCN(C2CCN(Cc3nc(C(C)C)cs3)CC2)CC1	21	0.53	-7	-0.038	-2	.	.	.	.	.	.
COc1ccc(N(CC(=O)NCCC2=CCCCC2)S(=O)(=O)c2ccccc2)cc1	.	-0.27	28	.	.	.	.	.	.	.	.
O=C(Nc1ncc(Cl)cn1)c1cccs1	-2	-0.81	-8	.	-26	.	.	.	.	.	.
O=C(CSc1nnnn1Cc1ccccc1)Nc1ccc2c(c1)OCCO2	1	-5.1*	-24	-0.74	25	0.0064	0.005	?	0.0072	?	0.011
CCC(c1nnnn1Cc1ccccc1)N1CCN(c2ccccc2)CC1 (configuration not stated)	38	-3.9*	-18	-0.15	9	0.016	0.0042	?	0.0066	0.015*	0.0097
N#Cc1nc(Cc2cccc3ccccc23)oc1NCC1CCCO1 (configuration not stated)	10	.	-10	-2.3	3	0.01	0.0064	?	0.0035	0.016*	0.011
C/C(=C\C(=O)c1ccc(Cl)s1)N(C)C	-2	3.8*	-4	-0.51	5	0.011	0.014*	0.036	?	?	0.011
O=C(NCc1ccco1)c1ccc(Br)c(S(=O)(=O)N2CCCCC2)c1	23	.	32	-1	10	0.0068	0.0037	?	0.0071	0.016	0.0093
